High-throughput results from PubChem BioAssay.
HT1080NT lethal – kills 2HG-producing HT-1080-NT fibrosarcoma cells; HT-1080-NT fibrosarcoma viability, CellTiter-Glo ATP luminescence, 48 h; Potency, µM (titrated, usually from 46.1 µM), for the others: at the top dose activity, negative = less viability, actives largely listed as cytotoxic; 360,000 tested, 1.6% active; AID 686970;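 note: NT is the 2HG producing partner of a matched IDH1 knockdown line; potency is the fitted concentration of half-maximal effect; 0% = DMSO-treated cells and -100% = media-only wells without cells; nearly all actives have a fitted effect of over 55% in size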
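HT-1080-NT; 750 cells/well; 5% FBS RPMI; 48 h compound, 37 degrees C; CellTiter-Glo luminescence; curve fitting and curve-class assignment.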
DT40 TDP1 CPT – DT40-hTDP1 cell growth loss with CPT. Potency, µM (titrated, usually from 46.2 µM), for inactives: at the top dose activity change, negative = growth inhibition, hits mostly inhibitors. 420,000 tested, 12% active. chicken DT40 Tdp1-/-;hTDP1 cells + 20 nM CPT, ATP luminescence, 48 h; note: potency is the fitted concentration of half-maximal effect; nearly all actives have a fitted effect of over 55% in size
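Cell growth measured by CellTiter-Glo luminescence after a minimum 48 h, 37 C compound exposure with 20 nM CPT in Tdp1-knockout DT40 cells stably expressing hTDP1, seeded 400/well; qHTS titration format.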
HT1080 IDH1KD tx – HT-1080 IDH1 knockdown cell toxicity (counter line). 360,000 tested, 2% active. AID 686971. Potency, µM (titrated, usually from 46.1 µM), for inactives: at the top dose activity, negative = toxicity, most hits filed as cytotoxic. HT-1080 IDH1 knockdown viability, ATP luminescence, 48 h;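 note: potency is the fitted concentration of half-maximal effect; 0% = DMSO wells and -100% = cell-free medium wells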
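Viability of IDH1-knockdown HT-1080 fibrosarcoma cells was assessed by CellTiter-Glo after 48 h at 37 °C with titrated compound; concentration-effect curves were classified by fit quality and response size.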
TDP1 cell noCPT – qHTS for Inhibitors of human tyrosyl-DNA phosphodiesterase 1 (TDP1): qHTS in cells in absence of CPT; DT40 Tdp1-/- hTDP1 cells, no CPT, ATP luminescence, 48 h; Potency, µM (series often up to 46.2 µM), inactives show top-dose activity change, negative = growth inhibition, hits mostly inhibitors; AID 686978, 2013; 420,000 tested, 15% active; note: potency is the fitted concentration of half-maximal effect; nearly all actives have a fitted effect of over 55% in size
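Stably hTDP1-transfected Tdp1-null chicken DT40 cells were treated with library compounds minus camptothecin and grown for at least 48 hr at 37 °C, after which cellular ATP was quantified by luminescence.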
IL-1B inflam inh – inhibitors of inflammasome signaling (IL-1 beta secretion). THP-1 LPS/ATP IL-1B secretion, AlphaLISA, 16 h; active compounds read low. activity change, % at 57.5 µM. 360,000 tested, 4.7% active; in the data active = activity change below about -50%; inconclusive = mostly about -30% to -49%
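THP-1 cells pretreated 1 hr with compounds (up to 57.5 uM final), then stimulated with LPS (250 ng/mL final) plus ATP (1.25 mM final); secreted IL-1B measured by AlphaLISA after 16 hr, decreased signal indicating inhibition.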
12-LOX inh – inhibitors of human 12S-lipoxygenase ALOX12 | purified 12hLO, xylenol orange hydroperoxide absorbance | P18054 | Potency, µM (highest dose often 108 µM), inactives show at the highest dose activity change, negative = inhibition, usual class: inhibitors | AID 1671190 | 580,000 tested, 1.1% active; note: potency is the fitted concentration of half-maximal effect
Target sequence (P18054 whole entry, looked up): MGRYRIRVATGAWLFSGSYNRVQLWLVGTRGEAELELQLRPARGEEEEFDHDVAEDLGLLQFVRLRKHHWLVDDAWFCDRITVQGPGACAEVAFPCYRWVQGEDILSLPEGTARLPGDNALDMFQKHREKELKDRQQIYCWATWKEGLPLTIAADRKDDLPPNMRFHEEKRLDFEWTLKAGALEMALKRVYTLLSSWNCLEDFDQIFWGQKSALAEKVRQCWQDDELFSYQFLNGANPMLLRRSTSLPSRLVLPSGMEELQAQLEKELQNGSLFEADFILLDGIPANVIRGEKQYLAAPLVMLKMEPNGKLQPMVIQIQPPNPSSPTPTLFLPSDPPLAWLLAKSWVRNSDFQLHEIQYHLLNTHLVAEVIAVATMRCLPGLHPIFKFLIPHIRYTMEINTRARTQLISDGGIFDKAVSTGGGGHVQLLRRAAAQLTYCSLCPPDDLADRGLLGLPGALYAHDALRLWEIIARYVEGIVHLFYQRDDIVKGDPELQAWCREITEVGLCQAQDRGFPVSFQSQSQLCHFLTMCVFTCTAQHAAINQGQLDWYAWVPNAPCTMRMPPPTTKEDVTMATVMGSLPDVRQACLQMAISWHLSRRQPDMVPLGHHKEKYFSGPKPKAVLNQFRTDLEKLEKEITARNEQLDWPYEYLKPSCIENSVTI
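Purified human 12hLO at 150 nM in 25 mM Hepes, 0.01% Triton X-100, pH 7.0, preincubated 15 min at room temperature with compound. Reaction started with 40 uM arachidonic acid, 30 min at room temperature. Hydroperoxide measured by Fe-xylenol orange, 573/405 nm absorbance ratio.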
The depositor's hits bear a star; u = inconclusive; x = no result given; [ ] = dose if it differs, or a comment. This is one part of a sample in which hits are shown more often than they occur. Unless noted, calls come from the whole dose curve; as a rule, active = well fitted curve in the direction sought with a large enough effect; inconclusive = small, poorly fitted or top-dose-only effect, or another doubt; inactive = no such curve, though single readings can be large; an effect the other way counts as inactive or inconclusive. Unless noted, % is set by controls: 0 for no effect and ±100 for the full control effect.

SMILES	HT1080NT lethal	DT40 TDP1 CPT	HT1080 IDH1KD tx	TDP1 cell noCPT	IL-1B inflam inh	12-LOX inh
CCOCCCn1c(SCC(=O)Nc2ccc(C)cc2)nc2ccccc2c1=O	x	16.4µM*	x	14.6µM*	x	-28.5%
CC(C)NC(=S)N/N=C/c1cccs1	-2.3%	0.92µM*	-13.2%	0.82µM*	-0.9	-21.4%
CC1(C(=O)NS(=O)(=O)c2cccc(Cl)c2)CCN1C(=O)c1cccc(F)c1 (configuration not stated)	1.3%	-4.1%	3.3%	-14.4%	36.0	-1.4%
CCc1ccc(NC(=O)c2cc(S(=O)(=O)N3CCCC3)ccc2F)cc1	-11.1%	14.6µM*	-28.5%	11.6µM*	-20.7	2.6%
O=C(CCc1nc(-c2ccccc2)no1)NC1CCCCCC1	7.5%	-29.1%	-0.2%	-17.2%	6.5	0.0%
Cc1ccc(/C=C2\SC(=S)N(CCC(=O)NNS(=O)(=O)c3ccc(C)cc3)C2=O)cc1	-10.2%	0.5%	-9.8%	-24.8%	-1.6	-12.7%
CCOC(=O)C1(C)CCCCCN1C(=O)c1csnn1 (configuration not stated)	4.9%	-13.1%	1.3%	0.2%	-11.5	5.4%
COc1ccc(C)cc1S(=O)(=O)N(CC(=O)Nc1cccc([N+](=O)[O-])c1)c1ccc(C)c(C)c1	-2.2%	16.4µM*	-1.5%	u	-3.1	-8.1%
Cc1[nH]c2ccccc2c1C(=O)Cn1cc(S(=O)(=O)N2CCCC2)ccc1=O	x	x	x	x	x	-0.3%
COc1ccc(C(=O)N[C@@H]2CCC[C@@H]2C(=O)NC2CCN(Cc3ccccc3)CC2)cn1	x	x	x	x	x	56.8%
CCOCCCn1c(SCC(=O)Nc2ccc(OC)cc2)nc2ccccc2c1=O	-6.9%	u	-1.6%	18.4µM*	-14.0	-19.0%
COCC(=O)N1CCCN(S(=O)(=O)c2ccccc2)CCC(=O)NCC1	x	x	x	x	x	-5.0%
CCC(C)Sc1ccc(-c2nc3ccc(C)cn3c2NCc2ccccc2)cc1 (configuration not stated)	-12.4%	23.1µM*	-10.1%	16.4µM*	u	-6.9%
COC(=O)c1cc(=O)n(CCc2ccc(OC)c(OC)c2)c(=Nc2ccc(F)c(Cl)c2)s1	16.4µM*	u	u	u	-104.2*	0.9%
Cc1ccc(NC(=O)Cc2ccc(-c3ccccc3)cc2)nc1	u	u	-9.2%	-27.3%	-60.3*	4.5%
CCOc1ccc(NC(=O)CNC(=O)c2nn(-c3ccc(OC)cc3)c(=O)c3ccccc23)cc1	-0.1%	-22.9%	0.8%	11.6µM*	90.8	-18.1%
c1ccc(Nc2nc3ccccc3[nH]2)nc1	0.5%	u	-8.7%	u	-80.5*	16.6%
Cc1ccc(NS(=O)(=O)c2ccc3c(c2)c(=O)n(C)c(=O)n3C)cc1F	16.4µM*	14.6µM*	u	16.4µM*	u	-7.6%
Cc1cc(C)cc(NC(=S)NCCc2ccc(Cl)cc2)c1	x	x	x	x	x	-3.6%
Cc1cccnc1NC(=S)NCCc1ccccc1	-11.2%	u	-2.5%	20.6µM*	-20.8	7.08µM*
Cc1ccc(-n2cccc2/C=C2/C(=N)N3C(=NC2=O)SN=C3S(C)(=O)=O)cc1	-5.5%	19.3%	8.1%	-0.7%	-14.9	u
Cc1coc2c(C)c3oc(=O)c(CC(=O)NCCc4ccc(Cl)cc4)c(C)c3cc12	x	u	x	u	x	-3.6%
COC(=O)[C@H]1C[C@@]2(O)CN(S(=O)(=O)c3ccc(C)cc3)C[C@@]2(OC(=O)Nc2c(C)noc2C)C[C@H]1C(=O)OC	1.9%	-1.3%	-0.7%	-15.4%	-6.3	-1.5%
O=c1c(-c2ccccc2)coc2c(CN3CCCCC3)c(O)ccc12	9.1%	-26.4%	11.4%	-17.9%	-3.5	0.0%
CC(C)c1ccc(/C=N/NC(=O)C(c2ccccc2)c2ccccc2)cc1	x	x	x	x	x	10.5%
SMILES	HT1080NT lethal	DT40 TDP1 CPT	HT1080 IDH1KD tx	TDP1 cell noCPT	IL-1B inflam inh	12-LOX inh
N#CC1=C(N)N(c2ccccc2)C(c2ccco2)C1(C#N)C#N (configuration not stated)	-12.4%	u	u	u	-29.3	-9.3%
Cc1cc(-n2c(C)cc(C(=O)COc3cccnc3[N+](=O)[O-])c2C)no1	0.1%	11.6µM*	-7.9%	14.6µM*	12.4	-6.0%
CCCC(C)C(=O)Nc1nc(C)c(-c2csc(Nc3ccc(Cl)cc3)n2)s1 (configuration not stated)	0.0%	u	-8.1%	25.9µM*	-2.8	u
Cc1cccc(C(=O)N2CCC(c3noc(-c4ccncc4)n3)C2)c1 (configuration not stated)	x	x	x	x	x	2.7%
O=C(COc1ccc(C(=O)c2ccccc2)cc1)NCC1CCCCC1	-9.4%	16.4µM*	-15.4%	16.4µM*	-14.5	9.6%
CC(C)C[C@H]1CN([C@@H](Cc2ccc(O)cc2)CN2CCC[C@H]2CN2C(=O)C(=O)NC[C@@H]2Cc2ccccc2)C(=O)C(=O)N1CC1CCCCC1	-18.9%	u	-29.3%	20.6µM*	u	u
O=C1c2cccc3c([N+](=O)[O-])c(O)cc(c23)C(=O)N1Nc1ccccc1	-17.0%	u	-12.2%	u	u	-21.7%
Cc1cc(C(=O)CCl)c(C)n1-c1cccc([N+](=O)[O-])c1	u	1.46µM*	u	2.31µM*	-100.3*	u
Cc1ccc(C)c(Nc2nc(N3CCOCC3)nc3nccnc23)c1	x	x	x	x	x	10.3%
COc1ccc(-c2cnnc(N/N=C/c3ccc(O)cc3)n2)cc1	-14.8%	u	-13.4%	11.6µM*	u	1.9%
CC1(C(=O)NS(=O)(=O)c2ccccc2Cl)CCN1C(=O)CC(c1ccccc1)c1ccccc1 (configuration not stated)	-0.3%	4.11µM*	8.8%	7.31µM*	28.0	-11.0%
O=C(Cc1ccccc1F)NCCC1CCN(C(=O)Nc2cc(F)cc(F)c2)CC1	x	x	x	x	x	-9.1%
Cc1nc(NCCc2cnc[nH]2)c2oc3ccccc3c2n1	0.0%	-28.9%	-5.8%	-0.4%	0.4	0.1%
COc1ccc(C(C)=O)cc1CSc1nnc(-c2ccccc2O)n1-c1ccccc1	1.7%	u	-25.0%	u	-9.9	1.9%
Cn1ccnc1C(O)c1cccc(OCc2ccccc2)c1 (configuration not stated)	7.9%	-16.8%	8.7%	-27.3%	8.3	14.6%
COc1cccc(CNC(=O)C(=O)NCC(c2cccs2)S(=O)(=O)c2cccs2)c1 (configuration not stated)	x	u	x	20.6µM*	x	-3.2%
c1coc(-c2cc3nc(NC4CCCCC4)ccn3n2)c1	19.5%	u	-1.3%	20.6µM*	-7.0	44.7µM*
